Source: PubChem BioAssay AID720650 (Broad Institute, 2013)
Values without a mark were called inactive. Calls of active or inactive are those of the source. No rule for the calls is given here.

Assay: C difficile toxins, biochemical counterscreen, UDPG substrate absence, confirmatory dose response (AID 720650)
Conditions: series mostly up to 19.5 µM; activity change, negative = inhibition: at the top concentration

Row | Structure (SMILES) | activity change, negative = inhibition [%] | AC50
1 | CN1CCN(CC(=O)Nc2cc(N(C)C)nc3ccccc23)CC1 | 8.85 | 
2 | Cc1ccc(S(=O)(=O)Oc2ccc(/C=N/NC(=O)c3nn(C)cc3[N+](=O)[O-])cc2)cc1 | -0.306 | 
3 | COc1cc(NC(=O)CCc2nnc3ccc(N4CCC(C)CC4)nn23)cc(OC)c1 | 15.7 | 
4 | CC(=O)C1=CCC(c2ccc(C)cc2)N(S(=O)(=O)c2ccc(C)cc2)C1 (centres undefined) |  | > 39 µM
5 | COc1ccc(Cl)cc1NC(=O)CN(C)C(=O)c1cc2c(s1)CCCC2 | -0.404 | 
6 | Cn1c(=O)[nH]c(=O)c2c1[nH]c(=S)n2CCCc1ccccc1 | -19.3 | 
7 | CCCNC(=O)N1CC[C@@H]2[C@@H](CO)N(C)c3ccc(-c4ccc(F)cc4)cc3[C@@H]21 |  | 4.27 µM (active)
8 | CN(CCN1CCOCC1)C(=O)CC1C(=O)NCCN1Cc1ccccc1C(F)(F)F (centres undefined) | 8.75 | 
9 | CCc1ccccc1NC(=O)CN1CCN(CC(=O)NCc2ccc(Cl)cc2)CC1 | 5.72 | 
10 | Cc1ccc(CNC(=O)Nc2cccc(C)c2)cc1 | -1.63 | 
11 | Cc1cccc(-n2c(=O)c3ccccc3n3c(=S)[nH]nc23)c1C | -17.6 | 
12 | CC(C(=O)OCC(=O)c1c(N)n(C)c(=O)n(C)c1=O)N1C(=O)c2ccccc2C1=O (centres undefined) | -5.17 | 
13 | O=C(NCCc1ccc(Cl)cc1)C1CCN(S(=O)(=O)c2ccc(Br)s2)CC1 | -4.2 | 
14 | CC(N)C(=O)NC(C(=O)N1CCCC1C(=O)NC(c1ccccc1)c1ccccc1)C(C)C (centres undefined) | -13.4 | 
15 | COc1cc(/C=N/n2c(-c3ccccc3)n[nH]c2=S)ccc1O | 7.21 | 
16 | Cc1ccn(CCC(=O)NC2CC(C)(C)Cc3c2cnn3-c2ccccc2C)n1 (centres undefined) | 7.13 | 
17 | CC[C@H](C)[C@@H]1NC(=O)c2cc([N+](=O)[O-])cc(I)c2NCC[C@@H](C(N)=O)NC(=O)[C@H](CCCN=C(N)N)NC1=O | 1.27 | 
18 | Cc1ccc(-c2cc(C(=O)OC3CCOC3=O)c3ccccc3n2)c(C)c1 (centres undefined) | -6.55 | 
19 | CCOC(=O)c1c(C)[nH]c(C)c1C(=O)COC(=O)/C=C/c1ccco1 |  | > 39 µM
20 | C[C@H]1CN([C@@H](C)CO)C(=O)c2c(c3ccccc3n2C)-c2ccccc2CO[C@H]1CN(C)C | 7.48 | 

Row | Structure (SMILES) | activity change, negative = inhibition [%] | AC50
21 | N#C/C(=C\c1ccc(N2CCOCC2)o1)C(=O)Nc1ccc(O)cc1 | 10.9 | 
22 | CC(=O)Nc1ccc(S(=O)(=O)N2CCCC(C(=O)O)C2)cc1 (centres undefined) | -9.46 | 
23 | CN1C(=O)CSc2ccc(NC(=O)N3CCc4ccccc43)cc21 |  | 20.2 µM (active)
24 | COc1cc2c(cc1N)-c1ccc(N)cc1C2=O |  | 1.18 µM (active)
25 | Cc1n[nH]c(=O)nc1Nc1ccc(O)cc1 |  | 11.8 µM (active)
26 | CCOc1ccc(S(=O)(=O)NCc2ccccc2Cl)cc1C(N)=O |  | > 39 µM
27 | CC(C)Cc1nnc(NC(=O)CCC(=O)NCc2ccccc2Cl)s1 | -3.67 | 
28 | COc1cc(/C=C/C(=O)OCC(=O)Nc2ccc(S(N)(=O)=O)cc2)ccc1O | -2.24 | 
29 | CCCNC(=O)Nc1ccc2c(c1)C(=O)N(C)[C@@H]1CC[C@H](CC(=O)NC3CCC3)O[C@H]1CO2 | -5.24 | 
30 | COc1cc2nncc(SC)c2cc1OC | -3.57 | 
31 | Cc1[nH]c(=O)c(C#N)c2c1CCCC2 | -9.64 | 
32 | COc1ccc(/C=C2/C(=O)C(C)(C(C)C)CCC2C)cc1 (centres undefined) | 8.31 | 
33 | COc1ccc(/C=C/c2onc(C)c2S(=O)(=O)N2CCC(C(=O)N3CCCCCC3)CC2)cc1 | 6.66 | 
34 | C[C@H](CO)N1C[C@H](C)[C@@H](CN(C)C(=O)Nc2ccc(C(F)(F)F)cc2)Oc2c(NS(=O)(=O)c3ccccc3)cccc2C1=O |  | > 39 µM
35 | Cc1cccc2sc(NNC(=O)C3COc4ccccc4O3)nc12 (centres undefined) |  | 0.294 µM (active)
36 | COc1ccc(/C=C\c2onc(C)c2S(=O)(=O)N2CCC(C(=O)NCCC(C)C)CC2)cc1 | -18.3 | 
37 | CC1CCN(CCCn2c(=S)[nH]c3c(sc4ccccc43)c2=O)CC1 |  | > 39 µM
38 | Cc1ccc2nc(-c3ccc4c(c3)OCCO4)cn2c1 |  | 12.4 µM (active)
39 | COc1cc(/C=C/C(=O)c2ccc([N+](=O)[O-])o2)ccc1O | -7.14 | 
